According to PubChem BioAssay (Tox21):
Where “and” joins values, the source holds several entries; their conditions need not be identical. Equal values may be shown once. More than one record can exist for a structure, and the calls need not agree. Calls of active or inactive are those of the source. A call without a number means that no potency is given here. Unless noted, the call rests on the fitted dose curve; in most records, active means well fitted curve in the direction sought with a large enough effect in the repeat runs; inconclusive means weak or mixed curves; inactive means no such curve, though single readings can be large; an effect the other way counts as inactive or inconclusive.

Key:
[1] = qHTS assay to identify small molecule antagonists of the glucocorticoid receptor (GR) signaling pathway - cell viability counter screen (AID 720693); further: nearly all actives have a fitted effect of over 55% in size; further: potency means the concentration at half of the fitted maximal effect
[2] = qHTS assay for identifying genotoxic compounds that show differential cytotoxicity against isogenic chicken DT40 cell lines with known DNA damage response pathways - wild type cell line (AID 743012); further: nearly all actives have a fitted effect of over 60% in size; further: potency means the concentration at half of the fitted maximal effect
How it was run: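 Viability by ATP luminescence (CellTiter-Glo, 30 min RT) after 40 h compound treatment at 37 C/5% CO2, using 300 parental DNA repair-proficient DT40 cells per well.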

[3] = qHTS assay for identifying genotoxic compounds that show differential cytotoxicity against isogenic chicken DT40 cell lines with known DNA damage response pathways - Rev3 mutant cell line (AID 743014); further: nearly all actives have a fitted effect of over 55% in size; further: potency means the concentration at half of the fitted maximal effect
[4] = qHTS assay for identifying genotoxic compounds that show differential cytotoxicity against isogenic chicken DT40 cell lines with known DNA damage response pathways - Rad54/Ku70 mutant cell line (AID 743015); further: nearly all actives have a fitted effect of over 60% in size; further: potency means the concentration at half of the fitted maximal effect
[5] = qHTS assay to identify small molecule antagonists of the androgen receptor (AR) signaling pathway - cell viability counter screen (AID 743033; further: nearly all actives have a fitted effect of over 45% in size; further: potency means the concentration at half of the fitted maximal effect)
[6] = qHTS assay to identify small molecule antagonists of the androgen receptor (AR) signaling pathway using the MDA cell line - cell viability counter screen (AID 743041; further: nearly all actives have a fitted effect of over 45% in size; further: potency means the concentration at half of the fitted maximal effect)
How it was run: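 qHTS viability read-out; MDA-kb2 AR-luc; R1881-stimulated; 16 h exposure at 37C, 0% CO2; CellTiter-Fluor, 30 min; fluorescence intensity.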

[7] = qHTS assay to identify small molecule antagonists of the thyroid receptor (TR) signaling pathway - cell viability counter screen (AID 743064); further: nearly all actives have a fitted effect of over 50% in size; further: potency means the concentration at half of the fitted maximal effect
How it was run: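 Counter screen for cytotoxicity: compound plus T3 (1 nM final) on GH3.TRE-Luc cells, 23.5 h at 37 °C, then fluorescence viability readout with CellTiter-Fluor.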

[8] = tested on: thyroid hormone receptor (rat, GH3 cells); assay: qHTS assay to identify small molecule agonists of the thyroid receptor (TR) signaling pathway (AID 743066; calls by dose curve)
[9] = target: Estrogen receptor (Homo sapiens) (UniProt P03372); assay: qHTS assay to identify small molecule antagonists of the estrogen receptor alpha (ER-alpha) signaling pathway (AID 743069; active means well fitted curve in the direction sought with a large enough effect in the signal ratio in the repeat runs, not every such curve was filed as active; inconclusive means weak or mixed curves, or effect the other way; inactive means no such curve, though single readings can be large or run the other way; the % refers to the signal ratio; further: potency means the concentration at half of the fitted maximal effect)
How it was run: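 Screening used a UAS-driven beta-lactamase reporter integrated into HEK293 cells expressing ER-alpha, stimulated with 17beta-estradiol alongside test compounds over 18 hr at 37C; signal came from LiveBLAzer B/G FRET fluorescence.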

[10] = target: Estrogen receptor (Homo sapiens) (UniProt P03372); assay: qHTS assay to identify small molecule agonists of the estrogen receptor alpha (ER-alpha) signaling pathway using the BG1 cell line (AID 743079); further: nearly all actives have a fitted effect of over 20% in size; further: potency means the concentration at half of the fitted maximal effect
[11] = qHTS assay to identify small molecule antagonists of the estrogen receptor alpha (ER-alpha) signaling pathway using the BG1 cell line (AID 743080; calls by dose curve;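 further: BG1 cells stimulated with 17beta-estradiol alongside compound; series mostly up to about 70 µM; nearly all actives have a fitted effect of over 25% in size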)
How it was run: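 Luminescence from a 4×ERE-luciferase reporter in BG1-Luc-4E2 cells served as read-out. Cells, pre-cultured 5 days in stripped-serum phenol-red-free medium, were exposed to compound with 17beta-estradiol co-stimulation for 21.5 h at 37 C.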

[12] = qHTS assay to identify small molecule antagonists of the estrogen receptor alpha (ER-alpha) signaling pathway using the BG1 cell line - cell viability counter screen (AID 743081);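 further: compound given together with 17beta-estradiol as the ER stimulus; nearly all actives have a fitted effect of over 45% in size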; further: potency means the concentration at half of the fitted maximal effect
Aromatase (Homo sapiens) = Aromatase (Homo sapiens) (UniProt P11511); assay: qHTS assay to identify aromatase inhibitors (AID 743083); further: nearly all actives have a fitted effect of over 55% in size; further: potency means the concentration at half of the fitted maximal effect
[13] = qHTS assay to identify aromatase inhibitors - cell viability counter screen (AID 743084);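 further: cells stimulated with testosterone during compound exposure; nearly all actives have a fitted effect of over 55% in size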; further: potency means the concentration at half of the fitted maximal effect
[14] = target: Estrogen receptor (Homo sapiens) (UniProt P03372); assay: qHTS assay to identify small molecule agonists of the estrogen receptor alpha (ER-alpha) signaling pathway (AID 743075; calls by dose curve)
[15] = qHTS assay to identify small molecule antagonists of the estrogen receptor alpha (ER-alpha) signaling pathway - cell viability counter screen (AID 743074; calls by dose curve; further: nearly all actives have a fitted effect of over 45% in size; further: potency means the concentration at half of the fitted maximal effect)
[16] = qHTS assay to identify small molecule antagonists of the thyroid receptor (TR) signaling pathway (AID 743065); further: nearly all actives have a fitted effect of over 55% in size; further: potency means the concentration at half of the fitted maximal effect
How it was run: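 GH3.TRE-Luc rat pituitary cells carrying two TR response elements driving luciferase were plated for 4 h, given compound plus 1 nM T3 (final), and incubated 23.5 h at 37 C. ONE-Glo luminescence measured reporter inhibition; CellTiter-Fluor fluorescence tracked cytotoxicity.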

[17] = target: Androgen receptor (Homo sapiens) (UniProt P10275); assay: qHTS assay to identify small molecule antagonists of the androgen receptor (AR) signaling pathway (AID 743035; active means well fitted inhibition curve with a large enough effect in the signal ratio in the repeat runs, not every such curve was filed as active; inconclusive means weak or mixed curves, or effect the other way; inactive means no such curve, though single readings can be large or run the other way; the % refers to the signal ratio; further: potency means the concentration at half of the fitted maximal effect)
How it was run: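 Antagonist mode: AR-bla HEK293 cells co-treated with test compounds and agonist R1881 for 16 h at 37C, 5% CO2. Beta-lactamase activity read as FRET fluorescence after 2 h room-temperature substrate loading.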

[18] = target: Androgen receptor (Homo sapiens) (UniProt P10275); assay: qHTS assay to identify small molecule agonists of the androgen receptor (AR) signaling pathway using the MDA cell line (AID 743040; further: nearly all actives have a fitted effect of over 20% in size)
How it was run: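 Agonist activity is measured as luciferase luminescence in human MDA-kb2 cells whose MMTV reporter responds to both AR and GR. Compounds in DMSO incubate 16 h at 37C, 0% CO2, and ONE-Glo is read after 30 min.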

[19] = target: Androgen receptor (Homo sapiens) (UniProt P10275); assay: qHTS assay to identify small molecule antagonists of the androgen receptor (AR) signaling pathway using the MDA cell line (AID 743042; further: nearly all actives have a fitted effect of over 55% in size; further: potency means the concentration at half of the fitted maximal effect)
How it was run: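 MDA-kb2 cells (human breast carcinoma, stably carrying an MMTV-luciferase reporter responsive to AR and GR) were plated at 3,000 cells/well and preincubated 5 hr at 37C, then given compound plus R1881 agonist for 16 h. ONE-Glo luminescence was read.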

Chain of Androgen receptor (Homo sapiens) (P10275 whole entry, looked up): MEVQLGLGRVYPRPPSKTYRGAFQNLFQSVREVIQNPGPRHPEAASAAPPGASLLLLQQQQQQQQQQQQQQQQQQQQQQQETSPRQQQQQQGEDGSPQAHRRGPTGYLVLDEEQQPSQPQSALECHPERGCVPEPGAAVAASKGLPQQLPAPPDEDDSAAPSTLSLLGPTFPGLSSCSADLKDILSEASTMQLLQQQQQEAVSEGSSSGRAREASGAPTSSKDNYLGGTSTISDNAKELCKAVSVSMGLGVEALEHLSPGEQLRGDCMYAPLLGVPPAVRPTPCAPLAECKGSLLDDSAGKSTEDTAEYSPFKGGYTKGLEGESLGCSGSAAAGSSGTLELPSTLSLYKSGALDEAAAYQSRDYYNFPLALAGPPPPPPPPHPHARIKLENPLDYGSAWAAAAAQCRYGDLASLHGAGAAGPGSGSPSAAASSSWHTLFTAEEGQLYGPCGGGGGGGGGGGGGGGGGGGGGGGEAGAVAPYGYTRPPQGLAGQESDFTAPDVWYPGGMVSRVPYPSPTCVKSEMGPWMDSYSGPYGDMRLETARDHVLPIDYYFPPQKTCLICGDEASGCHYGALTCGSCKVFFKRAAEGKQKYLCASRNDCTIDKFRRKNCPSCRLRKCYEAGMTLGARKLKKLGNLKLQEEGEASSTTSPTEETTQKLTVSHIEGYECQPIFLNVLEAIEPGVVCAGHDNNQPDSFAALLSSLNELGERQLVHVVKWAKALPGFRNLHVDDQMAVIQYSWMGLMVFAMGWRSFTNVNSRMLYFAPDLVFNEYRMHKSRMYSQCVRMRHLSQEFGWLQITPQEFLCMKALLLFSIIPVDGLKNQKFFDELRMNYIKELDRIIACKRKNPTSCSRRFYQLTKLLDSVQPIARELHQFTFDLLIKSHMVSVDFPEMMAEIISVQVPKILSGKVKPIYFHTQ
Chain of Aromatase (Homo sapiens) (P11511 whole entry, looked up): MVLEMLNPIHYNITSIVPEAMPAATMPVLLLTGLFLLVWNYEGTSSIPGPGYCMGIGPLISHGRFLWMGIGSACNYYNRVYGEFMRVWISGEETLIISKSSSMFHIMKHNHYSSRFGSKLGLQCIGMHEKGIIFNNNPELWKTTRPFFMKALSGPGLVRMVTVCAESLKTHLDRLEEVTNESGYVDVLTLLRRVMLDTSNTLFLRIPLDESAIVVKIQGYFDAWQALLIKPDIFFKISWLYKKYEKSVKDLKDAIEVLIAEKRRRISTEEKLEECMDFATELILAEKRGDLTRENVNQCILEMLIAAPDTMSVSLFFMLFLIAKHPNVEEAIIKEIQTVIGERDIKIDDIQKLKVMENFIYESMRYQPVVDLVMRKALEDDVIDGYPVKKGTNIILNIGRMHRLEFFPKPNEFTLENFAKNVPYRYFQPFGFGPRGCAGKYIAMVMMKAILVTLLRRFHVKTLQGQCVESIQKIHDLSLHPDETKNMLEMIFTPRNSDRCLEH
Chain of Estrogen receptor (Homo sapiens) (P03372 whole entry, looked up): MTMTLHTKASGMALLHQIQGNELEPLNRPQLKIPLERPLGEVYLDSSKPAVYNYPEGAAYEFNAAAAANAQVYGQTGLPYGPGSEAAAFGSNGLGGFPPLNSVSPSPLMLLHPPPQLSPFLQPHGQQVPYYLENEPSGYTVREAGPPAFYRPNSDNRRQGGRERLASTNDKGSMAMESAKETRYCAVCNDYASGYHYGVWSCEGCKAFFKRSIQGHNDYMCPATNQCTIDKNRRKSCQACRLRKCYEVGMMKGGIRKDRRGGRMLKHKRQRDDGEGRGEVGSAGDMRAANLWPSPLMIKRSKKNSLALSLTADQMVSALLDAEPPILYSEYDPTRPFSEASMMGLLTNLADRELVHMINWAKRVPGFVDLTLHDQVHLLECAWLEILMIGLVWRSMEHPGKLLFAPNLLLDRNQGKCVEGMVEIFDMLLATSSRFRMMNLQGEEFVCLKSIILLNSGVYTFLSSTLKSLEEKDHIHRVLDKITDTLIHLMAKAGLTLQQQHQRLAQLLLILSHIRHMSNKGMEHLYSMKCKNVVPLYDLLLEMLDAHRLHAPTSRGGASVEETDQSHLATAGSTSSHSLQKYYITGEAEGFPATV

SMILES | Potency [1] | Potency [2] | Potency [3] | Potency [4] | Potency [5] | Potency [6] | Potency [7] | outcome [8] | Potency [9] | Potency [10] | Potency [11] | Potency [12] | Potency (Aromatase (Homo sapiens)) | Potency [13] | Potency [14] | Potency [15] | Potency [16] | Potency [17] | Potency [18] | Potency [19]
Oc1ccc(C(=C(Cl)Cl)c2ccc(O)cc2)cc1 | inactive | inactive | inactive | inactive | inactive | inactive | inactive | inactive | 48.9 µM [inconclusive] (active) | 0.243 µM (active) | inactive | inactive | inactive | 48.5 µM (active) | – | – | – | – | – | –
COc1ccc(OC)c(CC(C)N)c1 (stereo not drawn) | inactive | inactive | inactive | inactive | inactive | – | inactive | – | inactive | inactive | inactive | inactive | inactive | inactive | inactive | – | – | – | – | –
CCCCCCCCCCCCCCCC[N+](C)(C)C | 23.9 µM (active) and 26.6 µM (active) and 34.7 µM (active) | 473 nM (active) and 934 nM (active) and 969 nM (active) | – | 841 nM (active) and 1.05 µM (active) and 969 nM (active) | 21.1 µM (active) and 27.5 µM (active) | – | 9.44 µM (active) and 20.9 µM (active) and 13.7 µM (active) | – | – | – | – | inactive | 16.8 µM (active) and 11.8 µM (active) and 30.6 µM (active) | 29.5 µM (active) and 68.6 µM (active) | – | 21.3 µM (active) and 4.72 µM (active) and 49 µM (active) | – | – | – | –
O=c1[nH]c2ccccc2n1CCCN1CCC(n2c(=O)[nH]c3cc(Cl)ccc32)CC1 | inactive | 26.6 µM (active) | – | 23.7 µM (active) | inactive | – | – | – | – | – | – | inactive | inactive | inactive | – | – | 26.6 µM (active) | – | – | –
CCOCn1c(-c2ccc(Cl)cc2)c(C#N)c(Br)c1C(F)(F)F | 3.47 µM (active) | 1.93 µM (active) | – | 1.54 µM (active) | 0.871 µM (active) | 3.86 µM (active) | 6.11 µM (active) | – | – | – | – | – | 9.69 µM (active) | – | – | – | 1.37 µM (active) | – | – | –
Clc1ccc(C(Cl)(Cl)Cl)c(Cl)c1 | inactive | inactive | – | inactive | inactive | inactive | inactive | inactive | – | – | – | inactive | – | inactive | – | inactive | inactive | – | – | –
CC(=O)C(Cl)(Cl)Cl | inactive | 13.2 µM (active) | – | 16.6 µM (active) | 10.6 µM (active) | 26.4 µM (active) | 5.9 µM (active) | inactive | 1.88 µM [inconclusive] (active) | – | – | 23.5 µM (active) | 13.2 µM (active) | 18.7 µM (active) | – | inactive | 2.35 µM (active) | 5.31 µM (active) | inactive | 13.2 µM (active)
CN(C)[C@@H]1C(=O)C(C(N)=O)=C(O)[C@@]2(O)C(=O)C3=C(O)c4c(O)ccc(Cl)c4[C@@](C)(O)[C@H]3C[C@@H]12 | inactive | inactive | inactive and 55.6 µM (active) | inactive and 62.4 µM (active) | – | – | inactive | inactive | – | – | – | inactive | inactive | inactive | – | inactive | inactive | – | – | –
NNC(=O)c1ccccc1 | inactive | inactive | – | inactive | inactive | inactive | inactive | inactive | inactive | 19.9 µM (active) | inactive | inactive | inactive | inactive | inactive | inactive | inactive | – | – | –
COc1cc(N)c(Cl)cc1C(=O)NC1CN2CCC1CC2 (stereo not drawn) | inactive | inactive | inactive | inactive | – | inactive | inactive | inactive | – | – | – | inactive | inactive | inactive | – | inactive | – | – | – | –
S=C(SSC(=S)N1CCCCC1)N1CCCCC1 | inactive | 0.531 µM (active) | – | 0.596 µM (active) | 6.01 µM (active) | – | 0.211 µM (active) | – | – | – | – | – | 1.06 µM (active) | 0.944 µM (active) | – | inactive | 0.237 µM (active) | – | – | –
O=C1NCN(c2ccccc2)C12CCN(CC1COc3ccccc3O1)CC2 (stereo not drawn) | inactive | 23.7 µM (active) | inactive | – | inactive | inactive | – | inactive | inactive | – | inactive | inactive | inactive | inactive | inactive | inactive | – | – | – | –
CC(C)(C)OO | inactive | inactive | – | inactive | – | inactive | inactive | inactive | – | – | – | inactive | inactive | inactive | – | inactive | inactive | inactive | inactive | inactive
BrC(Br)Br | inactive | inactive | – | inactive | inactive | – | inactive | inactive | – | – | – | inactive | inactive | inactive | – | inactive | inactive | – | – | –
Cc1cc(N=Nc2ccccc2C)ccc1N | 49 µM (active) | 27.3 µM (active) | – | 27.3 µM (active) and 19.3 µM (active) | inactive | – | 24.3 µM (active) | inactive | – | – | – | 24.3 µM (active) and 27.3 µM (active) | inactive | 24.3 µM (active) | – | inactive | 7.7 µM (active) and 27.3 µM (active) | 21.9 µM (active) | inactive | inactive
